The record followed here is PubChem BioAssay (NCI).

Compounds without any hit were thinned out: in the full panel of roughly 79,000, 15% have a hit. The source made the active and inactive calls. Rule as the data show it: active = growth inhibition above about 70%; inactive = the rest.

This test can be described thus: NCI Yeast Anticancer Drug Screen. Data for the mlh1 rad18 strain (AID 175). The conditions noted are these: S. cerevisiae mlh1 rad18 strain growth inhibition, hits give high values; at 50.0 µM unless noted. The method in brief:
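Compound-treated yeast growth, normalised to vehicle controls. Strain bears defined DNA repair mutations.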
Regarding `O=C(NSN1CCOCC1)c1ccccc1`, the growth inhibition is 38% (inactive).

As to `O=C(NO)c1ccccc1`, the growth inhibition was 27.8% (inactive).

As for `N#CCCC(C#N)(CCC#N)C(N)=O`, the growth inhibition was 1.55% (inactive).

In the case of `CCCCCCCCCCCCC(C)O` (stereo not given), the growth inhibition was -24.8% (inactive).

On to `FC(F)(F)c1ccc2ccc3ccc(Cl)cc3c2c1`, for which the growth inhibition was -6.55% (inactive).

For `Nc1ncnc2c1ncn2CC(O)CN(CCO)CCO` (stereo not given), the growth inhibition was 18.6% (inactive).

As for `CSC(N)=Nc1cccc2ccccc12`, the growth inhibition is -41% (inactive).

For the molecule `O=C(c1ccc([N+](=O)[O-])cc1)N(Cc1ccccc1)Cc1ccccc1` (tested in a mixture with another compound), the growth inhibition was 9.5% (inactive).

In the case of `O=C(O)Cc1ccc(C(=O)O)cc1`, the growth inhibition was 32.8% (inactive).

With `C=C1c2nc3ccccc3n2C=C(c2ccccc2)N1c1ccc(OC)cc1`, the growth inhibition was 7.05% (inactive).

For the molecule `CC1CC(=O)Nc2nc3ccccc3n21` (stereo not given), the growth inhibition is -28.8% (inactive).

Consider `COc1ccc2[nH]c3ccccc3c(=O)c2c1`, for which the growth inhibition is -6.65% (inactive).

Turning to `OC1(C2(O)CCCC2)CCCC1`, the growth inhibition was 12.8% (inactive).

On to `Cc1ccc(C(CC(=O)C(C)(C)CN2CCCCC2)SCCS(=O)(=O)O)cc1` (stereo not given), for which the growth inhibition was 20% (inactive).

As to `CC1=CC(=O)CC(C)(C)C1`, the growth inhibition was 3.45% (inactive).

`C=C1CC(c2ccccc2)(c2cccs2)OC1=O` (stereo not given): the growth inhibition is 90.7% (active).

Regarding `Cc1cc(=O)[nH]c2[nH]c(=O)ccc12`, the growth inhibition is 2% (inactive).

With `Cn1c(=O)c2nc(SCC(=O)O)n(C)c2n(C)c1=O`, the growth inhibition is 3.2% (inactive).

Regarding `CCOC(=N)n1c(=O)n(C2=NCCN2)c2ccccc21`, the growth inhibition is -43.8% (inactive).

As for `CC(C)C1N(N2C(=O)CS(=O)(=O)C2C(C)C)C(=O)CS1(=O)=O` (stereo not given), the growth inhibition was 24.3% (inactive).
